Measured values: the supplement of paper PMC10849652
Of roughly 8,800 targets only a part is listed; those with a hit were picked by preference. About 0.5% of all pairs of compound and target were hits. A number with no mark means an inactive call.

Assays:
Assay in all cases: log2 fold change, soluble protein after heating vs DMSO (PISA); higher = thermal stabilisation; K562 lysate, 10 uM; active = over 0.2 and 3.5 SD of the protein, either way, in both replicates (recomputed)
lapatinib = compound: CS(=O)(=O)CCNCc1ccc(-c2ccc3ncnc(Nc4ccc(OCc5cccc(F)c5)c(Cl)c4)c3c2)o1 [lapatinib]
In short: (§1)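 Soluble protein was defined as the supernatant remaining after 21,000xg for 90 min, following pooling of heated aliquots and adjustment to 0.5% NP-40 at 4°C. Before that, crude K562 extract at 1 mg/mL protein in PBS pH 7.4 with 1 mM MgCl2 was treated with 10 μM compound for 30 min and heated for 3 min across 48°C-58°C. Quantification used TMTpro 16plex LC-MS/MS with channel sums equalised, and values are log-two fold changes in thermal stability relative to solvent controls from duplicates.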

pictilisib = compound: CS(=O)(=O)N1CCN(Cc2cc3nc(-c4cccc5[nH]ncc45)nc(N4CCOCC4)c3s2)CC1 [pictilisib]
In short: as §1

crizotinib = compound: C[C@@H](Oc1cc(-c2cnn(C3CCNCC3)c2)cnc1N)c1c(Cl)ccc(F)c1Cl [crizotinib]
In short: as §1

[1] = compound: C[C@H](C1=CC=C(C=C1)C(=O)NC2=C3C=CNC3=NC=C2)N
In short: as §1

duvelisib = compound: C[C@H](Nc1ncnc2nc[nH]c12)c1cc2cccc(Cl)c2c(=O)n1-c1ccccc1 [duvelisib]
In short: as §1

gandotinib = compound: Cc1cc(Nc2cc(CN3CCOCC3)c3nc(C)c(Cc4ccc(Cl)cc4F)n3n2)n[nH]1 [gandotinib]
In short: as §1

tozasertib = compound: Cc1cc(Nc2cc(N3CCN(C)CC3)nc(Sc3ccc(NC(=O)C4CC4)cc3)n2)n[nH]1 [tozasertib]
In short: as §1

doramapimod = compound: Cc1ccc(-n2nc(C(C)(C)C)cc2NC(=O)Nc2ccc(OCCN3CCOCC3)c3ccccc23)cc1 [doramapimod]
In short: as §1

bafetinib = compound: Cc1ccc(NC(=O)c2ccc(CN3CC[C@H](N(C)C)C3)c(C(F)(F)F)c2)cc1Nc1nccc(-c2cncnc2)n1 [bafetinib]
In short: as §1

[2] = compound: Cc1cccc(CC(=O)N2CCc3c2ccc(-c2cn(C)c4ncnc(N)c24)c3F)n1
In short: as §1

Chain of UniProt P23919 (P23919 whole entry, looked up): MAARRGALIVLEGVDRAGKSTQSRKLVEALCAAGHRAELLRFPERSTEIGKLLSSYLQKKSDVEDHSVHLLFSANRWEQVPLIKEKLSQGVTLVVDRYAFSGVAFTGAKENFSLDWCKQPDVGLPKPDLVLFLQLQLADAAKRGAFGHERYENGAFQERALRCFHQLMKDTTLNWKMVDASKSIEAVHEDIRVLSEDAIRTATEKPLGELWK
Chain of UniProt Q8N9F7 (Q8N9F7 whole entry, looked up): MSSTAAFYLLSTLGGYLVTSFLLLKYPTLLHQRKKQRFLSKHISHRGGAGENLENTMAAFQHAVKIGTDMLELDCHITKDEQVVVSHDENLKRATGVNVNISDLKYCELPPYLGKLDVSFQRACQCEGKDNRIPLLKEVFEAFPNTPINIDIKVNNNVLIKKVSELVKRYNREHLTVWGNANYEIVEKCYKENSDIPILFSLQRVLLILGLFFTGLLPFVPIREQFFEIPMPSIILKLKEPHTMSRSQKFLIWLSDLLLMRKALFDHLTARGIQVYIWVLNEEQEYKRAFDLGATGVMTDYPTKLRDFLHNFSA
Chain of UniProt Q9HCG7 (Q9HCG7 whole entry, looked up): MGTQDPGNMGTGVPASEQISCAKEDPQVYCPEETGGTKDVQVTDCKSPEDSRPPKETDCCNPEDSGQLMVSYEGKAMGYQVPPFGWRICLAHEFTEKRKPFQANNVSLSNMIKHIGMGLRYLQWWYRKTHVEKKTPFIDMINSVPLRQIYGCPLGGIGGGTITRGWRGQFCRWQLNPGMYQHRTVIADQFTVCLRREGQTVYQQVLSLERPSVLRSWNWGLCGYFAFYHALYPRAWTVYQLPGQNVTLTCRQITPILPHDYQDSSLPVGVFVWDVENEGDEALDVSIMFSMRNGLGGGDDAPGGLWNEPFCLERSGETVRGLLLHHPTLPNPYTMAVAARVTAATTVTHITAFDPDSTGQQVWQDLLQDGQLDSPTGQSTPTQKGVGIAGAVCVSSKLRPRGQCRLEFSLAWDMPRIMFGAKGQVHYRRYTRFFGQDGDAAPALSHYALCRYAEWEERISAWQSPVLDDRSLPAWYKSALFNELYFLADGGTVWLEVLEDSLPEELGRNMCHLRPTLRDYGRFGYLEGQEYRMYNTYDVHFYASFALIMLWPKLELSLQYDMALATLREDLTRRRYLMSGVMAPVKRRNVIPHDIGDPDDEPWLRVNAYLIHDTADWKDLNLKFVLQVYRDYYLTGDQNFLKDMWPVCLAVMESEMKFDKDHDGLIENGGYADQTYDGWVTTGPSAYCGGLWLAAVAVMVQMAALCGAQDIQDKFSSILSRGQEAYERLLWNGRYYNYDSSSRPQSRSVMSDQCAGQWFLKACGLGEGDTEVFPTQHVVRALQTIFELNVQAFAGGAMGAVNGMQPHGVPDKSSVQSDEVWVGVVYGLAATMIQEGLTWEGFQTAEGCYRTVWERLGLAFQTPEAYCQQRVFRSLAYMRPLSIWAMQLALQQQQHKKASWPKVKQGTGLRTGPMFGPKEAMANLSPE
Chain of UniProt O94905 (O94905 whole entry, looked up): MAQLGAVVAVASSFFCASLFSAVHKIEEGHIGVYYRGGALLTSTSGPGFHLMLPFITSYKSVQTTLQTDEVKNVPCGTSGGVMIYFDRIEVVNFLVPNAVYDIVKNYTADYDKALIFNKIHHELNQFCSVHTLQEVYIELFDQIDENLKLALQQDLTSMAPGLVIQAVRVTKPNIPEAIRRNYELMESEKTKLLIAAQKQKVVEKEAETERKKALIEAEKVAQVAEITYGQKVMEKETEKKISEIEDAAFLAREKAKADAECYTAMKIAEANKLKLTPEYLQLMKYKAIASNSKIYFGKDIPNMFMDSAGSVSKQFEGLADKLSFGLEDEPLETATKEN
Chain of UniProt Q6P4F2 (Q6P4F2 whole entry, looked up): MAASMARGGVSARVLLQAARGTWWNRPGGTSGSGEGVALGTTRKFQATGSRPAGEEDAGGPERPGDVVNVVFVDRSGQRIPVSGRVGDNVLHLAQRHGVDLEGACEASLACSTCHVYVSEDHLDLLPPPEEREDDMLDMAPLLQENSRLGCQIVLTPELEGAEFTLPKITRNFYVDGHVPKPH
Chain of UniProt Q9NRY5 (Q9NRY5 whole entry, looked up): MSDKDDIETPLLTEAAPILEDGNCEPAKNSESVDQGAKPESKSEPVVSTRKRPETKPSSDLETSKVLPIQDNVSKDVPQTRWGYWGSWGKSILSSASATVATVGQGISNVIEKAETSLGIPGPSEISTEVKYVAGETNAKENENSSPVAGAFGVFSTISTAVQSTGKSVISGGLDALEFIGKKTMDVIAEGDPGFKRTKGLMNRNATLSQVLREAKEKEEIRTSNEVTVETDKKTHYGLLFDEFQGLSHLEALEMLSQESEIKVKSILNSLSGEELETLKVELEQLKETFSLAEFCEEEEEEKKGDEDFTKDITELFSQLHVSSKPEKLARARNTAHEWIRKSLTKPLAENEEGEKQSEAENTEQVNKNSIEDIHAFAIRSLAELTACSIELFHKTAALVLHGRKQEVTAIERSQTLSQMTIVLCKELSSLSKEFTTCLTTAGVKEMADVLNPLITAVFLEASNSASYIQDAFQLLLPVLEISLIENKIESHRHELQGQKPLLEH
Chain of UniProt Q86YP4 (Q86YP4 whole entry, looked up): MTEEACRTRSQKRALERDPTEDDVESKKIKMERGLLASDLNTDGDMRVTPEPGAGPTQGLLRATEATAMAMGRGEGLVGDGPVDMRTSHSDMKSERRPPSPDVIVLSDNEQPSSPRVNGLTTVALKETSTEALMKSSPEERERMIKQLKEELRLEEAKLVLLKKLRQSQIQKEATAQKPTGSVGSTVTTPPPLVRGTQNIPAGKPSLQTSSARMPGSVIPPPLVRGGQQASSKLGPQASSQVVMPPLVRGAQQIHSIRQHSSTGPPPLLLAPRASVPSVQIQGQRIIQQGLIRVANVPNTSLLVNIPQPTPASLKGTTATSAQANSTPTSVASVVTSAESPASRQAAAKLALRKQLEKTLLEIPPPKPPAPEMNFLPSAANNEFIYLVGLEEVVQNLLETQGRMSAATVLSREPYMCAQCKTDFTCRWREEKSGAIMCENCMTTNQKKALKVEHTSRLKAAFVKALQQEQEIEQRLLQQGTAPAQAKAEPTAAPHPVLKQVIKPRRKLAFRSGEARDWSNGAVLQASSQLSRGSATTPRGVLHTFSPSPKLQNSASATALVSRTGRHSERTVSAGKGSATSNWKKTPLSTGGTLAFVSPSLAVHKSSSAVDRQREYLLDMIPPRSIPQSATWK
Chain of UniProt Q6PIJ6 (Q6PIJ6 whole entry, looked up): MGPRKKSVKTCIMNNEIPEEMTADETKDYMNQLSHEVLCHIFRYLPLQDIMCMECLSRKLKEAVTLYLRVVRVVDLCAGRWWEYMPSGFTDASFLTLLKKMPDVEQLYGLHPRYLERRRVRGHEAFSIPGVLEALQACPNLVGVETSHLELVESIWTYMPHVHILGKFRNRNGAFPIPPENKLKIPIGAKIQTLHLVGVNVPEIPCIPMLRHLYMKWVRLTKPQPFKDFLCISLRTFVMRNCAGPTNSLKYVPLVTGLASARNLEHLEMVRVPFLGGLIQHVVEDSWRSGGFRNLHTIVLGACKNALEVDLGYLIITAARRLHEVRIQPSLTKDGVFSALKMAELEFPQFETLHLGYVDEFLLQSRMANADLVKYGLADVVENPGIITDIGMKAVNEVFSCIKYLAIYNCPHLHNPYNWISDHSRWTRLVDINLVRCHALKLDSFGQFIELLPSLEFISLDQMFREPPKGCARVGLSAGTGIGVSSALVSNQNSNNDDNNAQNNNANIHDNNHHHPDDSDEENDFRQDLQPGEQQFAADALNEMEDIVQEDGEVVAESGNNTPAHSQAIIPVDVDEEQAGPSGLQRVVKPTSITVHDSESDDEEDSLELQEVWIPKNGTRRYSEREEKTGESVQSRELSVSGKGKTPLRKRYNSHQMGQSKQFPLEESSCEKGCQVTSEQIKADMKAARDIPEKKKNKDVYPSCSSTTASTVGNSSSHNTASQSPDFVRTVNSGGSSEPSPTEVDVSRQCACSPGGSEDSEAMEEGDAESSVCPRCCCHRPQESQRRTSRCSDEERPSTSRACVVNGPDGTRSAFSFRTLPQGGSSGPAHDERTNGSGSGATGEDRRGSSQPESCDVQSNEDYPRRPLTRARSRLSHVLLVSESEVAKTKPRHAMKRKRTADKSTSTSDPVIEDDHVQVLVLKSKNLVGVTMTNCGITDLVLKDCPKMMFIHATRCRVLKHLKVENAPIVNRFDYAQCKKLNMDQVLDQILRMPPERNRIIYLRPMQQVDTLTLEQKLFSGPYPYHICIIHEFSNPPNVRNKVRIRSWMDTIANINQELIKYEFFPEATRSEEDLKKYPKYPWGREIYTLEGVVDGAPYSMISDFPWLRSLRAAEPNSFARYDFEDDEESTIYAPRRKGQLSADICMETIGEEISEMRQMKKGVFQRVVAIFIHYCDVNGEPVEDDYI
Chain of UniProt Q9UJY4 (Q9UJY4 whole entry, looked up): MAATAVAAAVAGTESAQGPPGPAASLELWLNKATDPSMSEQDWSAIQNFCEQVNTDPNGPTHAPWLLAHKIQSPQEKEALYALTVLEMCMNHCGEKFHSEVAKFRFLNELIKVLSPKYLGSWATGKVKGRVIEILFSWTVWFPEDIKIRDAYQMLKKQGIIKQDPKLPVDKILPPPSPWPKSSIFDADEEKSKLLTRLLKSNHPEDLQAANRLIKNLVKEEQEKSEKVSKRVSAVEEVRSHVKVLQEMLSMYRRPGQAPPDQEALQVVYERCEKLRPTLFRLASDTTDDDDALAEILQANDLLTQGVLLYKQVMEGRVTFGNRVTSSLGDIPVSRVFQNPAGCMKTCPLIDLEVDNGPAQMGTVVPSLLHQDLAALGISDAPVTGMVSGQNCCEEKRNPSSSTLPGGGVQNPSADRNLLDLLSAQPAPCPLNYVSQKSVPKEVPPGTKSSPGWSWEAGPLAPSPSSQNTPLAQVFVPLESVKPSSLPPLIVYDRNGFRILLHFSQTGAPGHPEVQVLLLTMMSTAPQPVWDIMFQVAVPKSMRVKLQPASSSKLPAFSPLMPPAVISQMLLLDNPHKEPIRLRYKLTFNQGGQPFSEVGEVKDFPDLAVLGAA

| Target | log2 fold change (lapatinib) | log2 fold change (pictilisib) | log2 fold change (crizotinib) | log2 fold change [1] | log2 fold change (duvelisib) | log2 fold change (gandotinib) | log2 fold change (tozasertib) | log2 fold change (doramapimod) | log2 fold change (bafetinib) | log2 fold change [2] |
| --- | --- | --- | --- | --- | --- | --- | --- | --- | --- | --- |
| FDX2 (UniProt Q6P4F2) | 0.047 | -0.169 | 0.057 | -0.142 | 0.188 | 0.014 | -0.15 | 0.014 | 0 | 0.112 |
| DTYMK (UniProt P23919) | 0.026 | -0.003 | -0.042 | 0.055 | 0.023 | -0.135 | 0.01 | 0.045 | 0.007 | -0.029 |
| EEF1A1P5 (UniProt Q5VTE0) | -0.006 | 0.027 | -0.026 | -0.114 | -0.098 | 0.044 | -0.001 | 0.011 | -0.017 | 0.117 |
| FIG4 (UniProt Q92562) | -0.065 | 0.12 | -0.016 | 0.039 | -0.023 | -0.099 | -0.112 | -0.067 | -0.09 | 0.058 |
| ESPL1 (UniProt Q14674) | 0.053 | 0.07 | -0.015 | 0.027 | -0.011 | 0.026 | 0.024 | -0.044 | -0.077 | 0.057 |
| EXOC3 (UniProt O60645) | -0.037 | -0.033 | -0.133 | 0.016 | -0.039 | -0.098 | 0.019 | 0.041 | -0.094 | 0.019 |
| GATAD2A isoform 3 (UniProt Q86YP4) | -0.012 | -0.031 | -0.011 | -0.031 | -0.037 | 0.016 | -0.009 | 0.026 | 0.001 | 0.061 |
| FBXO38 (UniProt Q6PIJ6) | 0.039 | -0.052 | 0.038 | 0.018 | 0.01 | -0.037 | 0.119 | 0.05 | -0.316 | -0.016 |
| GBA2 (UniProt Q9HCG7) | -0.062 | -0.012 | 0.014 | -0.094 | 0.06 | -0.009 | -0.138 | 0.055 | -0.199 | 0.054 |
| GDPD1 (UniProt Q8N9F7) | 0.03 | -0.042 | -0.157 | 0.001 | 0.049 | 0.164 | -0.029 | 0.027 | 0.022 | 0.007 |
| FAM114A2 (UniProt Q9NRY5) | 0.106 | -0.013 | 0.013 | -0.023 | 0.011 | 0.449 (active) | -0.108 | -0.011 | -0.121 | 0.196 |
| GGA2 (UniProt Q9UJY4) | -0.024 | -0.037 | -0.029 | 0.023 | -0.002 | -0.131 | 0.007 | -0.024 | -0.046 | -0.004 |
| EED, A0A5F9ZI63 | 0.047 | -0.014 | -0.001 | -0.041 | -0.006 | 0.022 | -0.01 | 0.006 | 0.033 | 0.076 |
| ERLIN2 (UniProt O94905) | -0.015 | -0.091 | -0.004 | 0.304 (active) | 0.003 | -0.077 | 0.02 | 0.043 | -0.015 | -0.114 |
| EIF2B5 (UniProt Q13144) | -0.01 | -0.012 | -0.009 | -0.005 | 0.001 | -0.119 | -0.019 | 0.003 | -0.033 | 0.006 |
